Among the data in PubChem BioAssay (NCI) are growth values, retold here.

Common to all, as to assay: NCI-60 one-dose screen, 48 h (100 = growth as untreated, 0 = no growth, -100 = all killed)
Holding throughout (details): 10 µM unless noted

The test system of assay [1] is HCT-15 colon.
The test system of assay [2] is HT29 colon.
In assay [3] the test system is SNB-75 CNS.
In assay [4] the test system is SNB-19 CNS.
For assay [5], the system named is U251 CNS.
The subject of assay [6] is PC-3 prostate.
In assay [7] the test system is SK-MEL-5 melanoma.
Assay [8] relates to UACC-62 melanoma.
The subject of assay [9] is SK-MEL-28 melanoma.
The test system of assay [10] is SK-MEL-2 melanoma.
In assay [11] the test system is EKVX NSCLC.
Assay [12] concerns SN12C renal.
Assay [13] relates to UO-31 renal.
In assay [14] the test system is TK-10 renal.
Assay [15] has as its system ACHN renal.
Assay [16] concerns CAKI-1 renal.
For assay [17], the system named is CCRF-CEM leukemia.
For assay [18], the system named is MOLT-4 leukemia.
Assay [19] deals with LOX IMVI melanoma.
In assay [20] the test system is A498 renal.

The structures appear in SMILES notation. Compounds without any hit were thinned out: in the full panel of roughly 83,000, 20% have a hit.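 48-hour exposure, single concentration, 96-well plates; percent growth endpoint where 0 means no net growth. Active: below 10.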 Values without a mark were called inactive. Active and inactive are the calls of the source.

As for `O=c1[nH]nc(-c2ccccc2)c2sc3ncc(-c4ccc(Br)cc4)n3c12`, the growth is 94.5% in [1]; 9.13% (active) in assay [2]; 19.7% in assay [3]; 44.7% in assay [4]; 38.9% in [5]; 50.2% in assay [6]. Further, the growth was 78.9% in [7]; 47.5% in assay [8]; 57.6% in [9]; 18.4% in assay [10]; 67.3% in [11]; 46.1% in assay [12]. Also, the growth was 73.3% in [13]; 109% in assay [14]; 75.7% in assay [15]; 56.1% in [16]; 22.4% in assay [17]; 41.7% in assay [18].
`CC1=C(C(=O)/C=C/c2c[nH]c3ccccc23)C(c2ccccc2)NC(=S)N1` (configuration not stated): the growth was 101% in assay [1]; 106% in assay [2]; 65.5% in assay [3]; 91.7% in assay [4]; 101% in [5]; 95.1% in assay [6]. In addition, the growth in assay [7] is 98.3%; in [8] it was 83.6%; in assay [19] it was 94.3%; in [10], 99.2%; in [11] it was 85.1%; in assay [12] it was 91.6%. The growth is 135% in [14]; 93.5% in [15]; 77.8% in assay [16]; 103% in [17]; 101% in assay [18].
As to `O=S(=O)(NCCCNc1nccc(-c2c(-c3cccc(F)c3)nc3sccn23)n1)c1cccc2ccccc12`, the growth is 18% in assay [1]; 1.97% (active) in [2]; 86.5% in [3]; 69% in [4]; 59.1% in assay [5]; 41.2% in assay [6]. The growth in assay [7] was 31.8%; in [8], 24.3%; in assay [9], 77.5%; in assay [10] it was 47.8%; in assay [11], 56.1%; in [12], 46.9%. Besides, the growth is 20% in assay [13]; 71.7% in assay [14]; 34.7% in [15]; 29.1% in assay [16]; 38.5% in [17]; 29.3% in assay [18].
On to `COc1cc(C2=C(c3cn(C)c4ccccc34)COC2=O)cc(OC)c1OC`, for which the growth was 5.39% (active) in assay [1]; 7.04% (active) in assay [2]; -31.3% (active) in assay [3]; 15.5% in assay [4]; 13.8% in [5]; 13.3% in assay [6]. For the same compound, the growth in assay [7] was 0.365% (active); in [8], 12.6%; in [9] it was 21.3%; in [10], 27.7%; in [11] it was 28.2%; in assay [12], 25%. Moreover, the growth was 10.4% in [13]; 44.2% in [14]; 28% in [15]; 7.16% (active) in assay [16]; 8.87% (active) in assay [17]; 12.2% in [18].
On to `CCOC(=O)Oc1c(OC)cc(C(=O)c2ccc(OC)c(O)c2OC)cc1OC`, for which the growth in assay [1] was 14.7%; in assay [2] it was 29.5%; in assay [3] it was 34.1%; in [4], 25.9%; in assay [5] it was 23.5%; in assay [6], 22.8%. In addition, the growth in [7] was 32%; in assay [8] it was 34.3%; in assay [19], 49.7%; in [10] it was 24.8%; in [11], 58.9%; in [12], 46%. In addition, the growth in [13] is 46.9%; in assay [14] it was 43%; in [15], 38.5%; in [16], 32%; in assay [17], 15.2%; in assay [18], 28.1%.
In the case of `CN1CCN(c2ccc(NC3=C(Cl)C(=O)c4ncccc4C3=O)cc2C(F)(F)F)CC1`, the growth in assay [1] is -47% (active); in assay [2], 78.3%; in assay [3], 96.9%; in [4], 101%; in assay [5] it was 88.6%; in assay [6], 62.9%. The growth in assay [7] was 92.8%; in assay [8] it was 87%; in [9], 76.9%; in [10], 89%; in assay [11] it was 110%; in [12] it was 93.9%. The growth is -80.4% (active) in assay [13]; -65.9% (active) in assay [14]; -56.2% (active) in [15]; -95.6% (active) in assay [16]; -1.56% (active) in assay [17]; 1.95% (active) in [18].
`O=C(CSc1nc2sc3c(c2c(=O)n1-c1ccc(Cl)cc1)CCCC3)Nc1nc(-c2cccc(Br)c2)cs1`: the growth in [1] is 87.8%; in assay [2] it was 61.7%; in [3], 41.7%; in [4] it was 84.8%; in assay [5] it was 78.8%; in assay [6], 57.5%. For the same compound, the growth was 82.8% in [7]; 85.1% in [8]; 84.4% in assay [9]; 97% in [10]; 75% in assay [11]; 79.5% in assay [12]. For the same compound, the growth in assay [13] is 74.6%; in assay [14] it was 113%; in assay [15] it was 91.1%; in [16], 49%; in [17] it was 87.7%; in assay [18], 87.1%.
In the case of `Cc1c(C(=O)NCCC(=O)NO)sc2ncnc(Nc3ccc(F)c(Cl)c3)c12`, the growth in assay [1] was 102%; in assay [2], 104%; in [3], 97.5%; in assay [4], 98.9%; in assay [5] it was 102%; in assay [6], 104%. Besides, the growth in assay [7] is 102%; in assay [8] it was 102%; in [9], 112%; in [10], 101%; in [11] it was 99.4%; in assay [12], 103%. In addition, the growth was 84.8% in assay [13]; 107% in [14]; 102% in assay [15]; 96.6% in [16]; 105% in assay [17]; 115% in assay [18].
For `CCOC(=O)c1cc(C(=O)c2ccc(OC)c(OC)c2)n2ccc(/C=C/c3cc[n+](CC(=O)c4ccc(OC)c(OC)c4)cc3)cc12`, the growth was 104% in assay [1]; 95.5% in assay [2]; 79.4% in [3]; 90.6% in assay [4]; 95.5% in assay [5]; 92.8% in assay [6]. Also, the growth in assay [7] was 98%; in assay [8] it was 96.6%; in assay [9], 104%; in assay [10], 112%; in [11] it was 99.6%; in assay [12] it was 86.8%. The growth in [13] is 82.7%; in [14], 113%; in assay [15], 96.3%; in assay [16], 96.2%; in assay [20] it was 95.6%; in assay [17], 85.7%. Also, in assay [18], the growth is 93.7%.
